Reference: PubChem BioAssay (EPA / NIEHS)
The source made the active and inactive calls. Rule for the calls: active = hit-call score of the fitted dose curve at least 0.9, where 1 is the maximum; inactive = score below 0.9.

What was measured:
[1] = BSK_hDFCGF_SRB: Viability Assessment in the BioMAP Diversity Plus: hDFCGF Assay (AID 2283061); conditions: primary human foreskin fibroblasts;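 note: cells exposed to compound for 24 h before the read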
Summary of the method: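 Viability was read as total protein: after 10% TCA fixation, wells were stained with 0.1% sulforhodamine B and read at 560 nm. Primary human foreskin fibroblasts were dosed for 24 h, with bidirectional fitting versus DMSO.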

[2] = read-out: TIMP metallopeptidase inhibitor 1 (TIMP1), TIMP1 (gene 7076); experiment: BSK_hDFCGF_TIMP1: BioMAP Diversity Plus: hDFCGF Assay for TIMP metallopeptidase inhibitor 1 (TIMP1) Biomarker Activity (AID 2283062); conditions: primary human foreskin fibroblasts; actives raise or lower the signal
Summary of the method: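 TIMP-1 measured by ELISA 24 h after chemical dosing of primary human skin fibroblasts, with gain or loss fitted relative to DMSO. Parallel SRB staining (560 nm) monitored overt cytotoxicity.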

[3] = read-out: Monokine induced gamma interferon (MIG), CXCL9 (gene 4283); experiment: BSK_hDFCGF_MIG: BioMAP Diversity Plus: hDFCGF Assay for Monokine induced gamma interferon (MIG) Biomarker Activity (AID 2283063); conditions: primary human foreskin fibroblasts; actives raise or lower the signal
Summary of the method: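 Human primary foreskin fibroblasts in the hDFCGF system, exposed to test chemical for 24 h; MIG measured by ELISA. Bidirectional curve fitting against DMSO negative control as activity baseline.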

[4] = read-out: Matrix Metallopeptidase 1 (MMP1), MMP1 (gene 4312); experiment: BSK_hDFCGF_MMP1: BioMAP Diversity Plus: hDFCGF Assay for Matrix Metallopeptidase 1 (MMP1) Biomarker Activity (AID 2283064); conditions: primary human foreskin fibroblasts; actives raise or lower the signal
Summary of the method: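 Primary human foreskin fibroblasts in the hDFCGF system were dosed with test chemical, and MMP1 was measured by ELISA 24 h later. Values come from bidirectional curve fitting against the DMSO baseline.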

[5] = read-out: Vascular cell adhesion molecule 1 (VCAM1), VCAM1 (gene 7412); experiment: BSK_hDFCGF_VCAM1: BioMAP Diversity Plus: hDFCGF Assay for Vascular cell adhesion molecule 1 (VCAM1) Biomarker Activity (AID 2283065); conditions: primary human foreskin fibroblasts; actives raise or lower the signal;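 for AC50: VCAM-1 protein level quantified by ELISA after 24 h chemical exposure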
Summary of the method: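 ELISA readout of VCAM-1 on human dermal fibroblast primary cultures, 24 h after chemical exposure. Gain or loss of signal fitted in both directions against DMSO baseline.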

[6] = read-out: Plasminogen activator inhibitor-1 (PAI1), SERPINE1 (gene 5054); experiment: BSK_hDFCGF_PAI1: BioMAP Diversity Plus: hDFCGF Assay for Plasminogen activator inhibitor-1 (PAI1) Biomarker Activity (AID 2283066); conditions: primary human foreskin fibroblasts; actives raise or lower the signal
Summary of the method: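 Human foreskin fibroblast primary cells, 24 h chemical exposure; PAI-1 measured by ELISA. Bidirectional fitting relative to DMSO; parallel cultures stained with SRB for total protein to flag overt cytotoxicity.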

[7] = read-out: Intercellular Adhesion Molecule 1 (ICAM1), ICAM1 (gene 3383); experiment: BSK_KF3CT_ICAM1: BioMAP Diversity Plus: KF3CT Assay for Intercellular Adhesion Molecule 1 (ICAM1) Biomarker Activity (AID 2283067); conditions: primary human keratinocytes with fibroblasts; actives raise or lower the signal
Summary of the method: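 Cell-surface ICAM-1 was measured by ELISA 24 h after dosing primary human skin keratinocytes co-cultured with fibroblasts. Parallel SRB staining tracked overt cytotoxicity. Gain or loss of signal was fitted relative to DMSO.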

[8] = read-out: Interferon-gamma inducible Protein 10 (IP10), CXCL10 (gene 3627); experiment: BSK_KF3CT_IP10: BioMAP Diversity Plus: KF3CT Assay for Interferon-gamma inducible Protein 10 (IP10) Biomarker Activity (AID 2283068); conditions: primary human keratinocytes with fibroblasts; actives raise or lower the signal
Summary of the method: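 KF3CT co-culture (keratinocytes + foreskin fibroblasts), 24 h compound, IP-10 by ELISA; bidirectional fit vs DMSO baseline.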

[9] = BSK_KF3CT_SRB: Viability Assessment in the BioMAP Diversity Plus: KF3CT Assay (AID 2283069); conditions: primary human keratinocytes with fibroblasts;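 note: total protein by sulforhodamine B staining as a cytotoxicity measure; read 24 h after compound addition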
Summary of the method: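 Human primary keratinocyte plus foreskin fibroblast co-culture exposed to chemicals for 24 h. Total protein measured by 0.1% sulforhodamine B staining after 10% TCA fixation, read at 560 nm; bidirectional fitting versus DMSO baseline.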

[10] = read-out: Interleukin-1 alpha (IL1a), IL1A (gene 3552); experiment: BSK_KF3CT_IL1a: BioMAP Diversity Plus: KF3CT Assay for Interleukin-1 alpha (IL1a) Biomarker Activity (AID 2283070); conditions: primary human keratinocytes with fibroblasts; actives raise or lower the signal
Summary of the method: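 Human keratinocyte plus foreskin fibroblast primary co-culture, sampled 24 h after chemical dosing. IL-1a measured by ELISA; responses fitted bidirectionally against DMSO baseline (negative control), so gain or loss of signal both count.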

[11] = read-out: TIMP metallopeptidase inhibitor 2 (TIMP2), TIMP2 (gene 7077); experiment: BSK_KF3CT_TIMP2: BioMAP Diversity Plus: KF3CT Assay for TIMP metallopeptidase inhibitor 2 (TIMP2) Biomarker Activity (AID 2283071); conditions: primary human keratinocytes with fibroblasts; actives raise or lower the signal
Summary of the method: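 Co-culture of human primary keratinocytes and foreskin fibroblasts, measured 24 h after chemical dosing. TIMP-2 quantified by ELISA and fitted in both directions relative to DMSO. Cytotoxicity checked in parallel cultures by SRB total-protein staining.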

[12] = read-out: Transforming growth factor beta 1 (TGFb1), TGFB1 (gene 7040); experiment: BSK_KF3CT_TGFb1: BioMAP Diversity Plus: KF3CT Assay for Transforming growth factor beta 1 (TGFb1) Biomarker Activity (AID 2283072); conditions: primary human keratinocytes with fibroblasts; actives raise or lower the signal
Summary of the method: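 Human keratinocyte/foreskin fibroblast co-culture; TGF-b1 measured by ELISA 24 h after dosing, fitted bidirectionally versus DMSO. Cytotoxicity checked in parallel cultures by total protein (SRB staining, 560 nm).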

[13] = read-out: C-C motif chemokine 2 (Homo sapiens) (UniProt P13500); experiment: BSK_KF3CT_MCP1: BioMAP Diversity Plus: KF3CT Assay for Monocyte Chemoattractant Protein 1 (MCP1/CCL2) Biomarker Activity (AID 2283073); conditions: primary human keratinocytes with fibroblasts; actives raise or lower the signal
Summary of the method: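 ELISA read-out of MCP-1, 24 h post-dose, in primary human skin keratinocytes co-cultured with fibroblasts. Parallel SRB staining monitors cytotoxicity; changes fitted both directions relative to DMSO.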

[14] = read-out: Matrix Metallopeptidase 9 (MMP9), MMP9 (gene 4318); experiment: BSK_KF3CT_MMP9: BioMAP Diversity Plus: KF3CT Assay for Matrix Metallopeptidase 9 (MMP9) Biomarker Activity (AID 2283074); conditions: primary human keratinocytes with fibroblasts; actives raise or lower the signal;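 for AC50: MMP9 protein level quantified by ELISA in the co-culture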
Summary of the method: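 Keratinocyte plus foreskin fibroblast human primary skin co-culture was dosed with chemical and MMP-9 was quantified by ELISA 24 h later. Bidirectional curve fitting used DMSO as negative control and activity baseline.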

[15] = read-out: urokinase plasminogen activator (uPA), PLAU (gene 5328); experiment: BSK_KF3CT_uPA: BioMAP Diversity Plus: KF3CT Assay for urokinase plasminogen activator (uPA) Biomarker Activity (AID 2283075); conditions: primary human keratinocytes with fibroblasts; actives raise or lower the signal
Summary of the method: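 Human keratinocyte plus foreskin fibroblast primary co-culture exposed to chemical for 24 h. uPA levels were quantified by ELISA, and activity was fitted bidirectionally against a DMSO negative-control baseline.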

CD40, CD40 (gene 958) = experiment: BSK_LPS_CD40: BioMAP Diversity Plus: LPS Assay for CD40 Biomarker Activity (AID 2283076); conditions: primary human HUVEC with PBMC; actives raise or lower the signal
Summary of the method: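 In the LPS system of human endothelial cells with peripheral blood mononuclear cells, CD40 levels were read by ELISA 24 h post-treatment. Signal changes in either direction were fitted against the DMSO baseline, with parallel SRB protein staining.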

[16] = read-out: E-selectin (Homo sapiens) (UniProt P16581); experiment: BSK_LPS_Eselectin: BioMAP Diversity Plus: LPS Assay for Eselectin Biomarker Activity (AID 2283077); conditions: primary human HUVEC with PBMC; actives raise or lower the signal
Summary of the method: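 E-selectin ELISA on LPS-stimulated endothelial cell/PBMC co-cultures, read 24 h post-treatment; gains and losses fitted against DMSO. Parallel SRB staining (0.1% SRB after 10% TCA fixation, 560 nm) flags overt cytotoxicity.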

[17] = read-out: Interleukin-8 (IL8), CXCL8 (gene 3576); experiment: BSK_LPS_IL8: BioMAP Diversity Plus: LPS Assay for Interleukin-8 (IL8) Biomarker Activity (AID 2283078); conditions: primary human HUVEC with PBMC; actives raise or lower the signal
Summary of the method: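 ELISA read-out of IL-8 after 24 h chemical treatment of LPS-activated endothelial/PBMC human primary co-cultures. Changes either up or down relative to DMSO; overt cytotoxicity checked by sulforhodamine B staining in parallel wells.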

[18] = BSK_LPS_SRB: Viability Assessment in the BioMAP Diversity Plus: LPS Assay (AID 2283079); conditions: primary human HUVEC with PBMC;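 note: total protein by sulforhodamine B absorbance as a cytotoxicity measure; measured one day after compound addition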
Summary of the method: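 SRB viability endpoint: cells fixed with 10% TCA, stained with 0.1% SRB, read at 560 nm, 24 h post-dose. HUVEC/PBMC co-culture; signal change in either direction scored relative to DMSO.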

[19] = read-out: Interleukin-1 alpha (IL1a), IL1A (gene 3552); experiment: BSK_LPS_IL1a: BioMAP Diversity Plus: LPS Assay for Interleukin-1 alpha (IL1a) Biomarker Activity (AID 2283080); conditions: primary human HUVEC with PBMC; actives raise or lower the signal
Summary of the method: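 Readout is IL-1a level by ELISA, 24 h post-dose, fitted as gain or loss relative to DMSO. System: LPS-activated human primary co-culture of vascular endothelium and peripheral blood mononuclear cells, with parallel SRB total-protein cytotoxicity.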

Measured: AC50

Sequence of E-selectin (Homo sapiens) (P16581 whole entry, looked up): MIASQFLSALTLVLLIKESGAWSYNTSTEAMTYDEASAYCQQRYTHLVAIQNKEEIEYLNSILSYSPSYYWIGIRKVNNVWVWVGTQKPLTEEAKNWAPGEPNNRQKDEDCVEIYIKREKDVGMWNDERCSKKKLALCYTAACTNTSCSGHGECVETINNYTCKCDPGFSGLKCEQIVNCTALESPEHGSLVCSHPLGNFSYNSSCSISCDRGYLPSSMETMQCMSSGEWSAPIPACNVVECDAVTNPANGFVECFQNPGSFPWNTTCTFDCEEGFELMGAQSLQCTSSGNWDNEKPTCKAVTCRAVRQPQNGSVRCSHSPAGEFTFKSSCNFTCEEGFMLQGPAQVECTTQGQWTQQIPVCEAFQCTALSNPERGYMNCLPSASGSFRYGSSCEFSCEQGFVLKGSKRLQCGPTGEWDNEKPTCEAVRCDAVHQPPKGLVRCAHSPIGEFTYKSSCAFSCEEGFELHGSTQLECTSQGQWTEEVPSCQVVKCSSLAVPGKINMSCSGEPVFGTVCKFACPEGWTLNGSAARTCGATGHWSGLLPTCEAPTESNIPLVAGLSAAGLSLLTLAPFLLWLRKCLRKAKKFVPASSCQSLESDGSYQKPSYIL

CC(COCC(C)OC(=O)c1ccccc1)OC(=O)c1ccccc1 (stereo not given)
inactive: all assays above

N[C@@H](Cc1c[nH]c2ccccc12)C(=O)O
inactive: all assays above

Cc1occc(=O)c1O
inactive: all assays above

COc1ccc(C(=O)Nc2nc3ccccc3c(NCc3ccccc3)c2C#N)cc1
active: CD40, CD40 (gene 958) 3.97 µM
inactive: all other assays above

Cc1ccc(-c2cc(C(F)(F)F)nn2-c2ccc(S(N)(=O)=O)cc2)cc1
active: CD40, CD40 (gene 958) 26.6 µM | [16] 30.9 µM | [17] 35.6 µM | [18] 29.2 µM | [19] 30.5 µM
inactive: all other assays above

CCCCCCCCCCCCCCCCO
active: [3] 0.777 µM
inactive: all other assays above

CN(C)C(=O)NC1(c2ccccc2)CCN(CC[C@@]2(c3ccc(F)c(F)c3)CN(C(=O)c3ccccc3)CCO2)CC1
inactive: all assays above

CC(N)=O
inactive: all assays above

O=C1CCCCC1
inactive: all assays above

CC(=O)[C@@]1(O)CC[C@H]2[C@@H]3CCC4=CC(=O)CC[C@]4(C)[C@H]3CC[C@@]21C
inactive: all assays above

CC(=O)OCC(COC(C)=O)OC(C)=O
inactive: all assays above

C=CCc1ccc(OC)c(OC)c1
inactive: all assays above

CCCCCCC(CCCCCCCCCCC(=O)OCC(COC(C)=O)OC(C)=O)OC(C)=O (stereo not given)
active: [6] 0.818 µM
inactive: all other assays above

Oc1ccc(O)cc1
inactive: [9] | [10] | [11] | [12] | [13] | [15] | CD40, CD40 (gene 958) | [18]
active: [1] 12 µM | [2] 13.4 µM | [3] 18.7 µM | [4] 33 µM | [5] 13.5 µM | [6] 14.7 µM | [7] 6.66 µM | [8] 20 µM | [14] 20 µM | [16] 26.2 µM | [17] 30.7 µM | [19] 8.51 µM
